# Screening data from PubChem.
# Giardia killer: Small Molecules that selectively kill Giardia lamblia: qHTS; AID 540267, 2011; activity change, % at 7.66 µM, hits read low; 0.15% of 340,000 active; Giardia lamblia trophozoite viability; in the data active = activity change below about -80%; inconclusive = between about -30% and that limit;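 also: parasites exposed to compound for two days anaerobically before the ATP read; % is scaled to controls: 0 for no effect and ±100 for the full control effect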
#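 Luminescent ATP signal served as the viability read-out, measured 15-30 min after adding ATP detection reagent to trophozoites that had been incubated with compounds for 48 hrs at 37 deg C anaerobically at 100 cells/well.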
# MCF10A rereplic: A quantitative high throughput screen for small molecules that induce DNA re-replication in MCF 10a normal breast cells; AID 624296, 2012; 2.9% of 350,000 active; MCF 10A DNA re-replication, Hoechst nuclear intensity, 48 h; Potency, µM (series often up to 46.1 µM), inactives show at the highest dose activity, positive = re-replication, most hits filed as activators; also: potency is read from the fitted curve at half-maximal effect; % of control where 0% means no effect; nearly all actives have a fitted effect of over 50% in size
# Chronic BCR inh: qHTS Assay to Find Inhibitors of Chronic Active B-Cell Receptor Signaling; ABC-DLBCL IkBa-CBG/CBR reporter, luminescence ratio, 4 h; Potency, µM (doses to about 46.1 µM), for the others: at the top dose activity change, negative = inhibition, most hits filed as inhibitors; 0.05% of 340,000 active; AID 493014, 2011; active = well fitted inhibition curve with a large enough effect in the signal ratio, with a control signal flat, not every such curve was filed as active; inconclusive = small, poorly fitted or top-dose-only effect, or effect the other way, or a change in a side signal; the % refers to the signal ratio;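 also: potency is read from the fitted curve at half-maximal effect; plate controls were basal doxycycline-induced cells for no effect and cells given 10 µM MG132 for full effect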
#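 TMD8 ABC-DLBCL cells carrying doxycycline-inducible green luciferase fused to IkappaBalpha plus unfused red luciferase were exposed to compounds (up to 46 uM) for 4 hrs at 37C. Activity came from the overlap-corrected green/red luminescence ratio.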
# Gal4-VP16 FLuc: VP16 counterscreen qHTS for inhibitors of ROR gamma transcriptional activity; Drosophila S2 Gal4-VP16 UAS-luciferase, luminescence, 20 h; Potency, µM (highest dose often 53.6 µM), for the others: at the highest dose activity, negative = inhibition, actives largely listed as inhibitors; 3.5% of 310,000 active;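 also: Gal4-VP16 expression switched on by copper sulfate through the metallothionein promoter; potency is read from the fitted curve at half-maximal effect; % is scaled to controls: 0 for no effect and ±100 for the full control effect; nearly all actives have a fitted effect of over 50% in size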
# SW480 rerep: A quantitative high throughput screen for small molecules that induce DNA re-replication in SW480 colon adenocarcinoma cells; 1.8% of 340,000 active; SW480 DNA re-replication, Hoechst DNA content imaging, 48 h; Potency, µM (doses to about 46.1 µM), for the others: top-dose re-replication activation, most hits filed as activators; also: potency is read from the fitted curve at half-maximal effect; % of control where 0% means no effect; nearly all actives have a fitted effect of over 55% in size
#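 DNA re-replication was detected as more nuclei of elevated Hoechst intensity after 48 hr exposure to compound (23 nL pinned per well of 250 cells).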
# RORg inh: qHTS for inhibitors of ROR gamma transcriptional activity | Drosophila S2 Gal4-RORgamma UAS-luciferase reporter, 20 h | 5.4% of 310,000 active | Potency, µM (highest dose often 53.6 µM), for inactives: at the highest dose activity change, negative = inhibition, actives largely listed as inhibitors; also: potency is read from the fitted curve at half-maximal effect; % is scaled to controls: 0 for no effect and ±100 for the full control effect; nearly all actives have a fitted effect of over 60% in size
# Target sequence (P51450 whole entry, looked up, the tested form may be a part): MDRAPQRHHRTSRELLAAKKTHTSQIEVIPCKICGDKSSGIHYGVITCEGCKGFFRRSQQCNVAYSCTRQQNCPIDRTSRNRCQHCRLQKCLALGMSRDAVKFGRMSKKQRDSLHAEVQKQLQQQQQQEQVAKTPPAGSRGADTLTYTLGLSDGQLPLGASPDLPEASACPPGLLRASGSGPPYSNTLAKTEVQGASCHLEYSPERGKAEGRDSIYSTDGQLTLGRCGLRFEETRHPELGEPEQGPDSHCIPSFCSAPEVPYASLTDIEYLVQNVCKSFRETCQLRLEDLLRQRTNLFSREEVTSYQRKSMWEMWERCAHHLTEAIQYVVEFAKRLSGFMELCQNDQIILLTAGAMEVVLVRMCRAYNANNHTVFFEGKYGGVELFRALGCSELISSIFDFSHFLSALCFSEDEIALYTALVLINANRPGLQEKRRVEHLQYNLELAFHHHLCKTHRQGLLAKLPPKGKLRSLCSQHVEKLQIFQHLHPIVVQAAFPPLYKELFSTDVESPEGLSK
#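 Stably transfected Drosophila Schneider cells are the test system, with ROR gamma fused to Gal4 and luciferase under UAS control; luminescence is read after 20 hr of 700 uM copper sulfate induction at ambient temperature.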
# The depositor's hits bear a star; u = inconclusive; x = not tested or not shown; [ ] = dose if it differs, or a comment. This is a sample that favours compounds with a hit; in the whole collection about 8.3% have one here. Unless noted, calls follow the shape of the dose curve; as a rule, active = well fitted curve in the direction sought with a large enough effect; inconclusive = small, poorly fitted or top-dose-only effect, or another doubt; inactive = no such curve, though single readings can be large; an effect the other way counts as inactive or inconclusive.
SMILES,Giardia killer,MCF10A rereplic,Chronic BCR inh,Gal4-VP16 FLuc,SW480 rerep,RORg inh
COc1ccccc1S(=O)(=O)Cc1ccc(C(=O)N2CCN(c3cccc(Cl)c3)CC2)o1,6,15µM*,u,-5%,u,-47%
N=C1C(c2nc3ccccc3s2)=C(O)CN1Cc1ccco1,3,12%,4%,26%,u,u
CCOCCCn1c(=O)c2ccccc2n2c(=S)[nH]nc12,18,-17%,12%,-20%,-5%,u
CCOc1ccc(NC(=O)Cn2nnc(C(=O)NCc3cccs3)c2N)cc1,22,0%,1%,-8%,0%,-3%
C#CCOCCOCCOCCNc1nc(N2CCN(C(=O)CCCCCCCCCCNC(=O)[C@@H](CCSC)n3cc(CCO)nn3)CC2)nc(N2CCN(C(=O)CCCCCCCCCCNC(=O)[C@@H]([C@H](C)O)n3cc(C)nn3)CC2)n1,9,16µM*,0%,x,-2%,x
OC(COc1ccc(OCc2ccccc2)cc1)CN1CCOCC1 (centres undefined),-15,9.2µM*,10%,-22%,u,4%
CCc1noc(C)c1C(=O)OC(C)C(=O)Nc1ccc2c(c1)OCO2 (centres undefined),22,4%,3%,x,-1%,x
CN(Cc1ccccc1)C(=O)c1[nH]cnc1C(=O)N[C@@H](Cc1ccccc1)C(=O)OCc1ccccc1,-3,u,u,10µM*,u,10µM*
Cc1ccc(-c2csc3nc(CN(C)Cc4ccccc4)[nH]c(=O)c23)cc1,-1,0%,u,6.3µM*,u,1.3µM*
CN1/C(=C\C(=O)C[n+]2ccc(C(=O)c3ccccc3)cc2)C(C)(C)c2ccccc21,0,-8%,6%,-6%,1%,u
Cc1cc(=O)[nH]c(NN=C2CCCCC2C)n1 (centres undefined),-16,1%,x,x,7%,x
N#Cc1c(N)n(-c2ccccc2N)c2nc3ccccc3nc12,-21,4%,u,-5%,u,-25%
CCCc1nnc(SCC(=O)Nc2ccccc2Cl)n1CC1CCCO1 (centres undefined),1,9%,-5%,-7%,-4%,9%
FC(F)(F)c1nnc(-c2ccccc2)nc1Sc1ccc(Cl)cc1,-10,5.8µM*,6%,u,u,6.3µM*
CC[C@H](C)[C@@H](C(=O)N1CCNCC1)n1cc([C@@H](N)CO)nn1,4,-2%,2%,4%,1%[9.22 µM],-3%
O=C(NC(=S)NN1CCCCC1c1cccnc1)c1ccc(Cl)cc1Cl (centres undefined),-3,-1%,u,4.5µM*,2%,1.6µM*
Cc1ccc(C2(C)NC(=O)N(CC(=O)Nc3nc(-c4ccccn4)cs3)C2=O)cc1 (centres undefined),1,25%,u,x,u,x
O=C(NC(=S)Nc1ccccc1N1CCCC1)c1ccc([N+](=O)[O-])cc1,u,3%,4%,0.11µM*,6%,0.05µM*
COc1cc([N+](=O)[O-])ccc1NC(=O)CCCOc1cccc(C)c1C,-6,0%,3%,u,3%,20µM*
Cc1ccc(C2NC(=O)c3ccccc3N2)c(C)c1 (centres undefined),-2,6.5µM*,x,x,u,x
Cc1ccccc1-n1c(Cc2cccs2)n[nH]c1=S,6,-2%,-7%,u,13%,1.4µM*
Nc1nc2ccccc2n1C(=O)c1ccco1,8,17%,u,u,6%,11µM*
COc1ccc(N(CC(=O)Nc2cc(C)ccc2C)S(=O)(=O)c2c(C)noc2C)cc1,-27,u,-2%,-1%,u,31%
CC(/C=C/C(=O)c1ccc(C)cc1)=C\c1ccccc1,12,u,8%,-7%,-1%,-16%
COc1cccc2nc3c(C(=O)NCCN(C)C)cccc3cc12,-5,-9%,x,x,9.2µM*,x
SMILES,Giardia killer,MCF10A rereplic,Chronic BCR inh,Gal4-VP16 FLuc,SW480 rerep,RORg inh
Cc1ccc2nc(NC(=O)CSCC(=O)OCC(=O)c3ccc(Br)cc3)sc2c1,0,26%,u,3.2µM*,5%,3.2µM*
CCc1ccc2nc3nc(C)cc(C)c3c(N)c2c1,-4,-14%,u,-27%,2.9µM*,-23%
CCC(C)Nc1nc2c(c(=O)n(C)c(=O)n2C)n1Cc1ccc(Cl)cc1 (centres undefined),26,8%,u,-5%,5%,27%
CCCNC(=O)COC(=O)/C=C/c1cccc(F)c1,-13,7%,5%,3%,-1%,22%
COc1cc2c(cc1OC)CN(C(=O)c1cc(S(=O)(=O)N3CCOCC3)ccc1C)CC2,-2,-3%,9%,x,0%,x
CCCCCCCNC(=O)C1(CC2CC(c3ccc(Cl)cc3)=NO2)CCNCC1 (centres undefined),-11,116%,-1%,u,22%,u
C#CCOCCOCCOCCNc1nc(N2CCN(C(=O)CCCCCCCCCCNC(=O)[C@H](CCCCN)n3cc(C[C@@H](C)CC)nn3)CC2)nc(N2CCN(C(=O)CCCCCCCCCCNC(=O)[C@H](CCCN=C(N)N)n3cc(C[C@@H](C)CC)nn3)CC2)n1,12,16µM*,u,x,2%[9.22 µM],x
O=C1c2ccccc2C(=O)C1c1ccc2ccccc2n1,u,u,3%,4µM*,0%,u
Cc1nccn1CCc1n[nH]c(=S)n1Cc1ccccc1,3,0%,3%,0%,-7%,-27%
O=C(Nc1ccc2ccccc2n1)C1CCCCC1,8,12%,u,-14%,1%,7%
COc1ccc(C2/C=C\CN(Cc3ccncc3)CC(=O)N2Cc2ccc(F)cc2)cc1 (centres undefined),8,0%,-1%,1%,u,29%
COc1ccc(OCCOC(=O)C(C)NS(=O)(=O)c2ccc(NC(C)=O)cc2)cc1 (centres undefined),-19,5%,6%,x,-7%,x
CN(CC(=O)Nc1ccc(F)c(F)c1F)C(=O)C1COc2ccccc2O1 (centres undefined),17,-21%,0%,x,-1%,x
CN1CCN(NC(=O)Nc2cc(Cl)cc(Cl)c2)CC1,13,-3%,1%,-5%,-15%,u
COc1nc(N)nc(NC(=O)c2cccs2)c1N=O,4,21µM*,x,x,5.2µM*,x
COc1ccc(N2CCN(C(=S)Nc3ccc(C)cc3C)CC2)cc1,-2,2%,-1%,-17%,-10%,-14%
Cc1cc(N)c2ccccc2[n+]1CCCCCCCCCC[n+]1c(C)cc(N)c2ccccc21,x,3%[20.6 µM],x,u,-9%[20.6 µM],u
Cc1ccc(Nc2nnc(SCC(=O)NC3CC3)s2)cc1,-11,1%,0%,x,7%,x
O=C(Nc1ccc(-c2nc3ccccc3[nH]2)cc1)C1CCCO1 (centres undefined),u,-4%,u,7.1µM*,-1%,1%
